# hgDAF12 agonist = activates the H. glycines DAF-12 receptor ligand-binding domain. 370,000 compounds, 1.8% hits. AID 687014. activation, % at 6.8 µM. HEK293 GAL4-hgDAF12 UAS-luciferase reporter, agonist luminescence; normalized to butyrate control;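 active means activation above a cutoff set at the mean of all screened compounds plus 3 SD, cut at about 10% in these data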;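 further: 0% = DMSO wells and 100% = sodium butyrate wells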
# DAX1 inh-1 = blocks DAX1 repression of SF-1 activated StAR promoter; 370,000 compounds, 1.1% hits; HEK293T StAR-luciferase reporter, SF-1/DAX-1 repression relief; inhibition, % at 6.8 µM; AID 652010;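 active means inhibition above the mean over all tested compounds plus 3 SD, cut at about 3.6% in these data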;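 further: 0% = DAX-1 cells with DMSO and 100% = cells lacking DAX-1 with DMSO; higher inhibition means more luminescence from relief of DAX-1 repression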
# DAX1 inh-2 = inhibits human nuclear receptor DAX1; HEK293 Gal4-DAX1 luciferase reporter, luminescence; inhibition, % at 6.75 µM; 340,000 compounds, 0.99% hits; AID 504766;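 active means inhibition above the mean over all tested compounds plus 3 SD, cut at about 4.2% in these data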;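 further: 0% = DAX1-transfected cells with DMSO and 100% = empty-vector control cells with DMSO; inhibition shows as a rise in luminescence from relieved DAX1 repression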
# ssDAF-12 act = S. stercoralis DAF-12 activation, primary screen | HEK293 ssDAF-12/GRIP1 lit1-tk-luc reporter, luminescence; % of 3 µM dafachronic acid response | activation, % at 6.8 µM | 370,000 compounds, 1% hits | AID 652126;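 active means activation above the mean over all tested compounds plus 3 SD, cut at about 0.9% in these data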;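 further: 0% = DMSO-only wells and 100% = 3 µM delta7-dafachronic acid wells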
# hcDAF-12 act = activators of H. contortus DAF-12 nuclear receptor; HEK293 hcDAF-12 lit1-tk-luc reporter, luminescence; 0% DMSO, 100% Δ7-dafachronic acid; 370,000 compounds, 1.4% hits; activation, % at 6.8 µM;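 active means activation above the mean of all tested compounds plus 3 SD, cut at about 5.5% in these data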;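 further: 100% = response to 3 µM Δ7-dafachronic acid high control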
# DAX1 conf = NR0B1 (human) inhibition, confirmation; inhibition, % at 6.8 µM; shares compounds with DAX1 inh-1; HEK293T StAR-promoter luciferase reporter, SF-1/DAX-1 repression; 2,400 compounds, 87% hits;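 active means inhibition above the average of every tested compound plus 3 SD, cut at about 3.8% in these data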;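 further: 0% = DAX-1 cells with DMSO and 100% = no DAX-1 control cells with DMSO; active compounds raise luminescence by relieving repression of the StAR reporter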
# Target sequence (P51843 whole entry, looked up): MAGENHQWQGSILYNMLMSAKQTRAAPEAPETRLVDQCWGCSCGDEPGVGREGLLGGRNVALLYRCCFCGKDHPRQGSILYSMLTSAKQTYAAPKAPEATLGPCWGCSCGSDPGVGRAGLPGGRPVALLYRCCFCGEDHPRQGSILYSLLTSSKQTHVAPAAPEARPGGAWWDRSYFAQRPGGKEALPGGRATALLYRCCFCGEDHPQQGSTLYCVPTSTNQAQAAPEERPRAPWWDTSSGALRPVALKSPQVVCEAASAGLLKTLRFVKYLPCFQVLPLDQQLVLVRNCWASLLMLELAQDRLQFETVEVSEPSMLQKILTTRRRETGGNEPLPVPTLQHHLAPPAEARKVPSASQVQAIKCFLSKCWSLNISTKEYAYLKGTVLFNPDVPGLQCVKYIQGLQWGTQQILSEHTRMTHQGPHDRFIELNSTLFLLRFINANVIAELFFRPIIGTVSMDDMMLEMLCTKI
# SF1 AF2mut Luc = counter-screen for DAX1 inhibitors: nonselective inhibitors with SF-1 AF2 mutant | shares compounds with DAX1 inh-1 | HEK293 StAR-luciferase, luminescence | inhibition, % at 6.8 µM | 2,400 compounds, 78% hits | AID 652136;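 active means inhibition above the mean of all tested compounds plus 3 SD, cut at about 3% in these data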;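 further: 0% = DAX-1 transfected cells with DMSO and 100% = cells without DAX-1 with DMSO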
# LXR ag = LXR-beta agonism as hcDAF-12 counter-screen; shares compounds with hcDAF-12 act; HEK293 Gal4-LXR tk-luc reporter, luminescence, 24 h; normalized: DMSO 0%, positive control 100%; activation, % at 6.8 µM; 3,400 tested, under 10 active; AID 743027;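 active means mean percent activation of the reporter above a cutoff set as the average over tested compounds plus their standard deviation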
# hcDAF12 ag = confirmation of H. contortus DAF-12 agonists; shares compounds with hcDAF-12 act; HEK293 hcDAF-12 lit1-tk-luc reporter, luminescence; % of Δ7-dafachronic acid response; activation, % at 6.8 µM; 3,400 compounds, 61% hits; AID 743032;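 active means mean activation across triplicate tests above the threshold derived from the earlier primary screen, cut at about 5.5% in these data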;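 further: 0% = DMSO only wells and 100% = 3 µM Δ7-dafachronic acid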
# hgDAF12 conf = hgDAF-12 agonism, confirmation assay | shares compounds with hgDAF12 agonist | HEK293 GAL4-hgDAF12 luciferase reporter, agonist mode; percent of butyrate response | activation, % at 6.8 µM | 3,300 compounds, 80% hits | AID 743050;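 active means mean activation over triplicate wells above the hit cutoff derived from the earlier primary screen, cut at about 11% in these data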;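 further: 0% = DMSO low control and 100% = 2 mM sodium butyrate high control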
# LXRb DAF12 ctr = activates human LXR-beta, counter-screen for DAF-12 agonists; shares compounds with hgDAF12 agonist; HEK293 Gal4-LXR luciferase reporter, 24 h; activation, % at 6.8 µM; 3,300 tested, under 10 active;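 active means mean activation of the triplicate above a set limit carried over from the primary screen, none filed active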
# Active calls of the source: *; / = no result given. Hits are enriched below; roughly 4.1% of the tested compounds scored in any of these assays.
SMILES,hgDAF12 agonist,DAX1 inh-1,DAX1 inh-2,ssDAF-12 act,hcDAF-12 act,DAX1 conf,SF1 AF2mut Luc,hgDAF12 conf,LXRb DAF12 ctr,others
Cc1cc(-c2ccncc2)n2ncc(-c3ccccc3)c2n1,19*,13*,/,2.5*,11*,19*,9.5*,23*,1,LXR ag=2;hcDAF12 ag=11*
C[C@@H]1COc2cc(F)ccc2S(=O)(=O)N1C,-2,0,/,0,0,/,/,/,/,
O=C1Nc2ccccc2N(C(=O)c2c(F)cccc2F)C1c1nc2ccccc2[nH]1 (stereo unspecified),23*,14*,/,0,4,4.2*,3.1*,11*,0,
O=[N+]([O-])c1ccccc1OCCCn1cnc2ccccc21,17*,5.5*,2,-1,0,7.2*,4.3*,16*,1,
O=C(NC1CCCCC1)C(c1ccc(F)cc1)N(C(=O)c1csnn1)C1CCCC1 (stereo unspecified),0,0,1,-1,-1,/,/,/,/,
Cc1cccc(Cn2cc(COC(=O)N3CCCC3)nn2)c1,-2,0,/,-2,-1,/,/,/,/,
COC(=O)c1cc2c(c3c4cc(OC)ccc4n(S(=O)(=O)c4ccc(C)cc4)c13)C(=O)N(C)C2,2,-1,/,0,4,/,/,/,/,
O=C(Nc1ccncc1)c1cccc(S(=O)(=O)N2CCc3ccccc32)c1,-6,-7,-4,-2,-4,/,/,/,/,
O=C(Nc1ccc(SC(F)(F)F)cc1)c1ccccn1,22*,6.1*,0,1.1*,8.4*,15*,3,20*,1,LXR ag=2;hcDAF12 ag=11*
O=[N+]([O-])c1ccc(COc2ccc(CN3CCCC3)cc2)cc1,15*,4.8*,0,0,2,6.9*,5.6*,13*,0,
COC(=O)CCN1CCSCCS1(=O)=O,0,0,/,-1,-1,/,/,/,/,
COc1ccc(CN2CCCC(N3CCN(c4cccc(Cl)c4)CC3)C2)cc1OC (stereo unspecified),0,0,3,-1,-1,/,/,/,/,
Cc1ccc(OCC(=O)N2CCc3ccccc32)cc1,22*,5.1*,3,1.6*,11*,15*,9.1*,13*,1,LXR ag=1;hcDAF12 ag=5.7*
COC(=O)[C@]12C[C@H](CC(=O)NCc3ccc(OC)c(OC)c3)C(=O)N(Cc3cccc4ccccc34)C1=C[C@H](C(C)(C)C)O[C@@H]2C,0,-1,/,-1,-1,/,/,/,/,
CCC(=O)Nc1ccc(OCc2nc3ccccc3s2)cc1,20*,9.4*,2,2.5*,11*,15*,7.7*,16*,1,LXR ag=1;hcDAF12 ag=11*
C/C(=N\Nc1nccnc1Cl)c1ccc(F)cc1,20*,9.6*,2,1.5*,4,6.5*,4.2*,11*,0,
COc1ccc(C(=O)Nc2nc3ccccc3c(=O)[nH]2)cc1,19*,6.3*,2,1.1*,6.9*,14*,8.8*,17*,1,LXR ag=1;hcDAF12 ag=5
C/C(=N/OC(=O)c1ccc(C(F)(F)F)cc1)c1oc(C)nc1C,-1,0,2,-2,-1,/,/,/,/,
COc1cc(SC)ccc1C(=O)Nc1ccccn1,19*,5.0*,-3,1.0*,10*,9.6*,5.2*,14*,1,LXR ag=2;hcDAF12 ag=7.2*
Cc1ccc2cc3cc(C(=O)N4CC(C)CC(C)C4)oc3nc2c1 (stereo unspecified),2,0,0,-1,-2,/,/,/,/,

# Source: PubChem BioAssay
